For this test, the target named is alpha-synuclein (aSyn) WT (human, UniProt P37840 1-140). Put plainly: RNA Bind-n-Seq. The settings on record: ssRNA.
On to AGGGGGAUGUGG, for which the binding signal was 54.6 enrichment score. UGGGGGAUGGAG displayed a binding signal of 41.1 enrichment score. Sequence GCGGGAGGGCGG gave a binding signal of 49.1 enrichment score.

AGUGGGGGGGAG: the binding signal was determined as 43.8 enrichment score. For UGAGUGGGUGGU, the binding signal turned out to be 43.8 enrichment score.

GGUUGGGAGCGG: the binding signal was 43.8 enrichment score. In the case of UGGGGGGAGAAG it was 41.1 enrichment score; in that of UAGGUUGGGGGU, 46.4 enrichment score; in that of UGGGUGGGUGGG, 46.4 enrichment score. Consider GUGUGGCGGAGG, for which the binding signal is 46.4 enrichment score. On to GUGCGGGGGGGC, for which the binding signal was 43.8 enrichment score.

The sequence GGGGUGGUGUUG displayed a binding signal of 46.4 enrichment score. In the case of AGGGGUUUUGGG it was 43.8 enrichment score; in that of UUGGGUGGAGGG, 46.4 enrichment score; in that of AGUGGGGGGGUG, 43.8 enrichment score.

As for GUGGGUGUGGUA, the binding signal was 41.1 enrichment score.

GGGGAGUGGAUG: the binding signal was 49.1 enrichment score. AGGGUGGCGGUG returned a binding signal of 49.1 enrichment score.

GAGGUGGUAGGG: the binding signal was 57.4 enrichment score. GGCGGGCGGAGG had a binding signal of 49.1 enrichment score. For GUGGGGGGGGCA the value was 43.8 enrichment score; for GCGGGAUGGGGG, 43.8 enrichment score; for UGGGGUGGGAGU, 46.4 enrichment score.

The sequence GGGAGCGGGGGA showed a binding signal of 46.4 enrichment score. AUGGGGUGGGCG displayed a binding signal of 41.1 enrichment score. GGGGGUGGCAGA: the binding signal came out at 43.8 enrichment score. Sequence GUGGAGAGGUGG came in with a binding signal of 54.6 enrichment score. The sequence GGGGGGGGGGUG showed a binding signal of 49.1 enrichment score.

As for GUGUGGGGGCAG, the binding signal was 43.8 enrichment score. The sequence CGUGGGAGGGGG returned a binding signal of 43.8 enrichment score.

Regarding UGGGGAGUGGGU, the binding signal was determined as 51.8 enrichment score.

Regarding GGCGGUUGUUGG, the binding signal came to 46.4 enrichment score.

Take GGGGGUGGUGUU: the binding signal came out at 49.1 enrichment score.

(Values after publication doi:10.1101/2023.07.10.548322.)
